Reference: paper PMC5540273 (PLoS ONE, 2017)
Values joined by “and” are separate entries in the source; they are usually repeats but may differ in a detail not shown here. Equal entries are not always repeated. Where two headings read alike, the source gives them in different places.

Experiments:
CDK2 = settings: concentration: 1 μM, replicates: in singlicate; n = 1
CDK3 = settings: concentration: 1 μM, replicates: in singlicate, n = 1
CDK4-cyclinD1 = settings: concentration: 1 μM, replicates: in singlicate; n = 1
CDK4-cyclinD3 = settings: concentration: 1 μM, replicates: in singlicate; n = 1
CDK4 = settings: concentration: 1 μM, replicates: in singlicate, n = 1
CDK5 = settings: concentration: 1 μM, replicates: in singlicate; n = 1
CDK7 = settings: concentration: 1 μM, replicates: in singlicate, n = 1
CDK8 = settings: concentration: 1 μM, replicates: in singlicate, n = 1
CDK9 = settings: concentration: 1 μM, replicates: in singlicate; n = 1
CDKL1 = settings: concentration: 1 μM, replicates: in singlicate, n = 1
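Also: KINOMEscan kinase panel screen.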

| SMILES | %Inh (CDK2) [%] | %Inh (CDK3) [%] | %Inh (CDK4-cyclinD1) [%] | %Inh (CDK4-cyclinD3) [%] | %Inh (CDK4) [%] | %Inh (CDK5) [%] | %Inh (CDK7) [%] | %Inh (CDK8) [%] | %Inh (CDK9) [%] | %Inh (CDKL1) [%] | %Inh (CDK3; 1 µM) | %Inh (CDK4; 1 µM) | %Inh (CDK7; 1 µM) | %Inh (CDK8; 1 µM) | %Inh (CDKL1; 1 µM) |
| --- | --- | --- | --- | --- | --- | --- | --- | --- | --- | --- | --- | --- | --- | --- | --- |
| Clc1cc(Nc2ncnc3cc[nH]c23)ccc1OCc1ccccn1 | 8 | 1 | 10 | 0 | 10 | 22 | 29 | 0 | 30 | 16 |  |  |  |  |  |
| Nc1nc(-c2ccc3c(N)n[nH]c3c2)cc(N2CCC[C@@H](C(=O)Nc3ccccc3)C2)n1.O=C(O)C(F)(F)F.O=C(O)C(F)(F)F [GSK2288359] | 0 | 0 | 0 | 0 | 0 | 0 | 0 | 23 | 0 | 15 |  |  |  |  |  |
| Cc1ccc(C)c(NC(=O)NCCNc2ccnc(Nc3ccc(F)cc3)n2)c1 [GSK1379878] | 0 | 0 | 0 | 0 | 43 | 0 | 0 | 29 | 0 | 0 |  |  |  |  |  |
| Nc1n[nH]c2nnc(-c3ccccc3)cc12 [SB-517389] | 0 | 20 | 0 | 22 | 0 | 0 | 0 | 0 | 21 | 0 |  |  |  |  |  |
| CSc1nn2c(=O)cc(N3CCOCC3)nc2n1Cc1cccc(Cl)c1Cl [GSK2347225] | 0 | 6 | 0 | 0 | 16 | 9 | 0 | 0 | 4 | 0 |  |  |  |  |  |
| CCc1nc(-c2cccc(C)c2)c(-c2ccnc(NC(=O)c3ccccc3)c2)s1 | 0 | 0 | 15 | 6 | 13 | 21 | 24 | 1 | 0 | 0 |  |  |  |  |  |
| O=C(c1ccc(-c2cc(-c3c[nH]nc3-c3ccccn3)ccn2)cc1)N1CCCC1 [GW792479] | 19 | 72 | 22 | 0 | 0 | 38 | 0 | 63 | 2 | 57 |  |  |  |  |  |
| CNc1nccc(-c2c(-c3ccc(F)cc3)ncn2C2CCN(C)CC2)n1 [SB-222903] | 0 | 0 | 0 | 0 | 0 | 0 | 0 | 46 | 1 | 13 |  |  |  |  |  |
| Cl.Cl.c1ccc(-c2cc3ccncc3cc2OC2CCNCC2)cc1 [GSK1122999] | 0 | 10 | 0 | 0 | 11 | 0 | 0 | 15 | 2 | 10 |  |  |  |  |  |
| Clc1cccc(-c2nc(Nc3ccncc3)c3ccccc3n2)c1 [GW873004] | 0 | 0 | 21 | 0 | 0 | 0 | 10 | 50 | 0 | 30 |  |  |  |  |  |
| Nc1nc(-c2cccnc2)c(-c2ccnc3ccccc23)s1 [GW684083] | 0 | 11 | 16 | 0 | 41 | 0 | 0 | 46 | 0 | 13 |  |  |  |  |  |
| CCn1c(-c2ccncc2)nc2cnccc21 [SB-735216] | 5 | 1 | 0 | 0 | 45 | 0 | 6 | 0 | 0 | 12 |  |  |  |  |  |
| Oc1ccc2ncnc(Nc3ccc(OCc4ccccc4)cc3)c2c1 [GI262866] | 0 | 22 | 0 | 0 | 16 | 0 | 0 | 21 | 0 | 0 |  |  |  |  |  |
| Cc1ccc(NC(=O)c2cccc(C#N)c2)cc1-c1ccc(C(=O)Nc2ccncc2)cc1 [GSK1398463] | 0 | 7 | 0 | 9 | 0 | 0 | 0 | 0 | 0 | 15 |  |  |  |  |  |
| FC(F)(F)c1cc(Nc2nccc(-c3c(-c4ccc(Cl)cc4)nn4ncccc34)n2)ccc1Cl [GW829351] | 0 | 34 | 0 | 0 | 0 | 0 | 0 | 58 | 0 | 0 |  |  |  |  |  |
| CS(=O)(=O)CCNCc1ccc(-c2ccc3ncnc(Nc4ccc(OCc5ccccc5)c(Cl)c4)c3c2)o1.Cl [GW574783] | 5 | 10 | 21 | 0 | 0 | 0 | 0 | 43 | 0 | 0 |  |  |  |  |  |
| Cn1ccc2ncnc(Oc3ccc(NC(=O)Nc4cccnc4)c(Cl)c3)c21 | 0 | 0 | 0 | 0 | 0 | 4 | 7 | 0 | 2 | 8 |  |  |  |  |  |

| SMILES | %Inh (CDK2) [%] | %Inh (CDK3) [%] | %Inh (CDK4-cyclinD1) [%] | %Inh (CDK4-cyclinD3) [%] | %Inh (CDK4) [%] | %Inh (CDK5) [%] | %Inh (CDK7) [%] | %Inh (CDK8) [%] | %Inh (CDK9) [%] | %Inh (CDKL1) [%] | %Inh (CDK3; 1 µM) | %Inh (CDK4; 1 µM) | %Inh (CDK7; 1 µM) | %Inh (CDK8; 1 µM) | %Inh (CDKL1; 1 µM) |
| --- | --- | --- | --- | --- | --- | --- | --- | --- | --- | --- | --- | --- | --- | --- | --- |
| Clc1ccc(-c2cc(-c3c[nH]nc3-c3ccccn3)ccn2)cc1 [GW681251] | 22 | 42 | 7 | 0 | 0 | 0 | 0 | 11 | 0 | 15 |  |  |  |  |  |
| Fc1ccc(-c2ncn(CCCNCc3ccccc3)c2-c2ccncc2)cc1 | 0 | 7 | 0 | 13 | 0 | 4 | 27 | 0 | 0 | 0 |  |  |  |  |  |
| O=C(Nc1n[nH]c2nc(-c3ccco3)c(Br)cc12)c1ccc(CN2CCCC2)cc1.O=C(O)[C@H](O)[C@@H](O)C(=O)O [SB-742352] | 0 | 0 | 0 | 0 | 0 | 0 | 0 | 0 | 0 | 24 |  |  |  |  |  |
| Cc1cc(N2CCC(NS(=O)(=O)c3ccc(F)cc3)CC2)nc(Nc2cccc(C#N)c2)n1.O=C(O)C(F)(F)F [GSK1653537] | 4 | 0 | 0 | 0 | 5 | 0 | 0 | 10 | 0 | 0 |  |  |  |  |  |
| Fc1cccc(COc2ccc(Nc3ncnc4sc(-c5ccc[nH]5)cc34)cc2Cl)c1 [GW707818] | 0 | 10 | 0 | 11 | 17 | 0 | 0 | 31 | 14 | 6 |  |  |  |  |  |
| OCCOCCn1ccc2ncnc(Nc3ccc(Oc4cccc(Cl)c4)c(Cl)c3)c21 | 0 | 0 | 0 | 0 | 0 | 0 | 0 | 0 | 0 | 0 |  |  |  |  |  |
| COc1ccc(-c2nc3n(c2-c2ccncc2)CCC3)cc1 [SKF-104493] | 0 |  | 0 | 0 |  | 0 |  |  | 0 |  | 0% and 4% | 44% and 0% | 15% and 6% | 5% and 9% | 11% and 6% |
| Nc1nc(-c2ccc3c(N)n[nH]c3c2)cc(N2CCCCC2)n1 [GSK2228768] | 6 | 17 | 0 | 0 | 0 | 0 | 0 | 0 | 0 | 20 |  |  |  |  |  |
| COc1cc2c(Nc3cccc(NC(=O)c4ccccc4)c3)ncnc2cc1OCCCN1CCOCC1 [GSK223810] | 0 | 5 | 0 | 0 | 0 | 0 | 0 | 14 | 0 | 0 |  |  |  |  |  |
| CCC(CC)(CC)n1cnc2c(N)ncnc21 [SKF-97620] | 0 | 3 | 0 | 0 | 28 | 5 | 22 | 30 | 0 | 13 |  |  |  |  |  |
| CC(C)(C)OC(=O)NC1CCCN(c2cc(-c3ccc4c(N)n[nH]c4c3)nc(N)n2)C1 (stereo not shown) [GSK2286096] | 0 | 0 | 0 | 0 | 0 | 0 | 0 | 0 | 2 | 0 |  |  |  |  |  |
| O=c1cc(N2CCOCC2)nc2n(Cc3cccc(Cl)c3)ccn12 [GSK2296823] | 0 | 3 | 0 | 13 | 0 | 0 | 0 | 0 | 0 | 9 |  |  |  |  |  |
| COc1ccc(-c2oc3ncnc(N)c3c2-c2ccc(OC)cc2)cc1 [SB-589132] | 0 | 6 | 27 | 12 | 59 | 0 | 0 | 62 | 0 | 5 |  |  |  |  |  |
| O=C(Nc1ccccc1)Nc1ccc(Oc2ccc3nccn3n2)cc1 | 0 | 1 | 0 | 0 | 0 | 0 | 0 | 23 | 0 | 36 |  |  |  |  |  |
| COc1ccc(Nc2nccc(N3CCC(NC(=O)Nc4ccc5c(c4)OCO5)C3)n2)cc1 (stereo not shown) [GSK1379745] | 73 | 2 | 42 | 0 | 32 | 2 | 0 | 46 | 0 | 1 |  |  |  |  |  |
| CCc1nc(-c2cccc(N(C)S(=O)(=O)c3ccccc3)c2)c(-c2ccnc(Nc3ccc(N4CCN(C(C)=O)CC4)nc3)n2)s1 [GSK1645895] | 0 | 0 | 0 | 3 | 0 | 0 | 0 | 0 | 15 | 1 |  |  |  |  |  |
| FC(F)(F)c1ccc(-c2nn3ncccc3c2-c2ccnc(Nc3cccc(C(F)(F)F)c3)n2)cc1 [GW828205] | 1 | 0 | 2 | 0 | 0 | 0 | 0 | 32 | 0 | 55 |  |  |  |  |  |
